For test [1], the target named is RAC-alpha serine/threonine-protein kinase (Homo sapiens) (UniProt P31749). Conditions: at 0.1 µM.
Test [2] has the same target. Conditions: at 1 µM.
The target in test [3] is RAC-beta serine/threonine-protein kinase (Homo sapiens) (UniProt P31751). Particulars: at 0.1 µM.
Test [4] has the same target. Particulars: at 1 µM.
Test [5] has as its target RAC-gamma serine/threonine-protein kinase (Homo sapiens) (UniProt Q9Y243). Particulars: at 0.1 µM.
The target is the same in test [6]. Particulars: at 1 µM.
Test [7] has as its target G protein-coupled receptor kinase 6 (Homo sapiens) (UniProt P43250). Conditions: at 0.1 µM.
Test [8] shares this target. Conditions: at 1 µM.
Test [9] has as its target T1, Rhodopsin kinase GRK7 (Homo sapiens) (UniProt Q8WTQ7).
T1 sequence (whole entry): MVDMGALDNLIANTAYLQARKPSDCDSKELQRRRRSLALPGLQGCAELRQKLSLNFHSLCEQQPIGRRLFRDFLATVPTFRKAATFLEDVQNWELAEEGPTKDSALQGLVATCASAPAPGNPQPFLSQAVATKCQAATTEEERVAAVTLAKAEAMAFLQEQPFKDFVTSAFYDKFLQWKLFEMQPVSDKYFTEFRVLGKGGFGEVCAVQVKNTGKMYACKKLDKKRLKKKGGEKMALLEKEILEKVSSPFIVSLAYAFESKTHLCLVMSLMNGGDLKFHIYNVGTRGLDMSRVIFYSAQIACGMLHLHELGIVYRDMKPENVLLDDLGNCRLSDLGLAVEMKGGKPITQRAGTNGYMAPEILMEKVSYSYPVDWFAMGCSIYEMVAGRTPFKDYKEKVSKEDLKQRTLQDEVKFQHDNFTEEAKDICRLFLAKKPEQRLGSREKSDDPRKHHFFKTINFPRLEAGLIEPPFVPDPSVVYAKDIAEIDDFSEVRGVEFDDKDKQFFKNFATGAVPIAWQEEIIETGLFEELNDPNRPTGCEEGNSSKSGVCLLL
Particulars: at 0.1 µM.

In test [10] the target is T1, Rhodopsin kinase GRK7 (Homo sapiens). Particulars: at 1 µM.
For test [11], the target named is Serine/threonine-protein kinase MRCK alpha (Homo sapiens) (UniProt Q5VT25). Conditions: at 0.1 µM.
Chain of Serine/threonine-protein kinase MRCK alpha (Homo sapiens) (Q5VT25 whole entry): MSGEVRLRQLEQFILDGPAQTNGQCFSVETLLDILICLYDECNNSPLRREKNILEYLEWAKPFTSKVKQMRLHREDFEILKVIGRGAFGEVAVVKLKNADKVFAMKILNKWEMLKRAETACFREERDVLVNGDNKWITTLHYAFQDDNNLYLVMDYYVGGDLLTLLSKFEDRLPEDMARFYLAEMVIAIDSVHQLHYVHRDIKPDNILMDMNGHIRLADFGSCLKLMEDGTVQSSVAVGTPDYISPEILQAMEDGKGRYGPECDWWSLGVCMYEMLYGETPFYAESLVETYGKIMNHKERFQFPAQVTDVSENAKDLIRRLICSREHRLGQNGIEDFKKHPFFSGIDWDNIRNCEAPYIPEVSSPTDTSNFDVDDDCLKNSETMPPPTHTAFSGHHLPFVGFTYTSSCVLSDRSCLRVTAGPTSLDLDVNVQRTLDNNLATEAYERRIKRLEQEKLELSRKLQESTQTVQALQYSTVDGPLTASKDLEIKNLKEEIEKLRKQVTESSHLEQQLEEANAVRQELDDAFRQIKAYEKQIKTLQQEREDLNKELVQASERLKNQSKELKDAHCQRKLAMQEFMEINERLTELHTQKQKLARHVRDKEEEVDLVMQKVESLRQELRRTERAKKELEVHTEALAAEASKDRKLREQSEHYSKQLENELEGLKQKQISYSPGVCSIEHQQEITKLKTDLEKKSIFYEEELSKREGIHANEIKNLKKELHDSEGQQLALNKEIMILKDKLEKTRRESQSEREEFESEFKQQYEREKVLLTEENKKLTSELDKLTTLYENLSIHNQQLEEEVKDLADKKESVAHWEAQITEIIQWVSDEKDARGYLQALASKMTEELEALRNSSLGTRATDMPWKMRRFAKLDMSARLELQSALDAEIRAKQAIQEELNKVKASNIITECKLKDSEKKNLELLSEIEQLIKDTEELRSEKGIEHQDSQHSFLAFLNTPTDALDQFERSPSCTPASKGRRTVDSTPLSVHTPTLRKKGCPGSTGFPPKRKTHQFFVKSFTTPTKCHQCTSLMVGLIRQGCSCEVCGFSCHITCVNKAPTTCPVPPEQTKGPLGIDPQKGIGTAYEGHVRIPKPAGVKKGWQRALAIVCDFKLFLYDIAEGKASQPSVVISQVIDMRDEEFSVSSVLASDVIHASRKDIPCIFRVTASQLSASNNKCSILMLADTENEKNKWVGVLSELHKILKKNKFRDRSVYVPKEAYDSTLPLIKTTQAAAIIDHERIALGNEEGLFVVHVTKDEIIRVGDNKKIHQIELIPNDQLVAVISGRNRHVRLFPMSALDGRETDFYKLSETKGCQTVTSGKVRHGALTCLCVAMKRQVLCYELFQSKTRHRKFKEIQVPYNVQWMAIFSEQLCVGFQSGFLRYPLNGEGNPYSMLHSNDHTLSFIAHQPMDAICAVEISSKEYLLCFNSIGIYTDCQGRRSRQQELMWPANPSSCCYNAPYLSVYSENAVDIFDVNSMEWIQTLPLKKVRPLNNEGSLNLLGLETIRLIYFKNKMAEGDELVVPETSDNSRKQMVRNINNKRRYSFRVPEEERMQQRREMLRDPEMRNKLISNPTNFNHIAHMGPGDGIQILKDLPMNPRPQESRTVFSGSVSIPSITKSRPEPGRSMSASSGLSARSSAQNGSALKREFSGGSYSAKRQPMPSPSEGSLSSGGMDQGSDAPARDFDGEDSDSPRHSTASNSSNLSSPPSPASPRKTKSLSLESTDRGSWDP
The target is the same in test [12]. Conditions: at 1 µM.
Test [13] addresses Serine/threonine-protein kinase MRCK beta (Homo sapiens) (UniProt Q9Y5S2). Conditions: at 0.1 µM.
Test [14] shares this target. Conditions: at 1 µM.
Test [15] deals with Ribosomal protein S6 kinase alpha-5 (Homo sapiens) (UniProt O75582). Particulars: at 0.1 µM.
Chain of Ribosomal protein S6 kinase alpha-5 (Homo sapiens) (O75582 whole entry, looked up): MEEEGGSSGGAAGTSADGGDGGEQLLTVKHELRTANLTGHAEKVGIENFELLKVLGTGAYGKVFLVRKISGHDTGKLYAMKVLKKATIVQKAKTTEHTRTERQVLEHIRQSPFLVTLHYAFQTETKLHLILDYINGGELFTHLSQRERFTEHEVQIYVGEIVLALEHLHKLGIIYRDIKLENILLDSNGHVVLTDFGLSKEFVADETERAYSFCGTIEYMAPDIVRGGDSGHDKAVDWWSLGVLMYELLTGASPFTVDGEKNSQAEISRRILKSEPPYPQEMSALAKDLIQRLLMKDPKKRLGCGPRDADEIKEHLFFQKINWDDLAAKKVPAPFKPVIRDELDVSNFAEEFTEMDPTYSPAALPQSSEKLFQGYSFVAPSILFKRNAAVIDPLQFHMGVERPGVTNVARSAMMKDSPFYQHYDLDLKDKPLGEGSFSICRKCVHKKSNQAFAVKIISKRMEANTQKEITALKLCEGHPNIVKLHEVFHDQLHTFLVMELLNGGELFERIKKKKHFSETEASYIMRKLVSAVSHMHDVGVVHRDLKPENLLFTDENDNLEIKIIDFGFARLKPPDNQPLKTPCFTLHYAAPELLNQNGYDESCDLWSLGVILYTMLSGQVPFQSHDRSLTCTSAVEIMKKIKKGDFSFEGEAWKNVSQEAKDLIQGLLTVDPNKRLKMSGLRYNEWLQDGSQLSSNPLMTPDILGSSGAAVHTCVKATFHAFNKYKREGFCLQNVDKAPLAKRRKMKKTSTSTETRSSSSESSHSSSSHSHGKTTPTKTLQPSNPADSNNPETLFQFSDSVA
For test [16] the target is unchanged. Conditions: at 1 µM.
The target of test [17] is Ribosomal protein S6 kinase alpha-4 (Homo sapiens) (UniProt O75676). Conditions: at 0.1 µM.
Test [18] shares this target. Particulars: at 1 µM.
Test [19] deals with Ribosomal protein S6 kinase beta-1 (Homo sapiens) (UniProt P23443). Conditions: at 0.1 µM.
Chain of Ribosomal protein S6 kinase beta-1 (Homo sapiens) (P23443 whole entry, looked up): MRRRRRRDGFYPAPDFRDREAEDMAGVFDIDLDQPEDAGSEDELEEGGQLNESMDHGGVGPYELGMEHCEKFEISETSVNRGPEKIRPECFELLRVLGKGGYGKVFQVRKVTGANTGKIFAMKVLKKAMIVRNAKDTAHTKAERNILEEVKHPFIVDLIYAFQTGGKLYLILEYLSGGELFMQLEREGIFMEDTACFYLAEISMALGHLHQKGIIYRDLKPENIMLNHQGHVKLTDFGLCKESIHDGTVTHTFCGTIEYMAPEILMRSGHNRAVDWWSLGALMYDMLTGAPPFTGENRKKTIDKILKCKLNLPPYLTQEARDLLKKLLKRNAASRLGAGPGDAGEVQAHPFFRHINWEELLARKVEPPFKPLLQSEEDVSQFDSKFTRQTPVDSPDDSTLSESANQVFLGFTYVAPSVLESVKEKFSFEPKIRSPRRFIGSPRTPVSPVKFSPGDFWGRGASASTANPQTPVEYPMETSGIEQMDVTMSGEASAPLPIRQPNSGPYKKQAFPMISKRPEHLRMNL
Test [20] has the same target. Conditions: at 1 µM.

Chain of RAC-beta serine/threonine-protein kinase (Homo sapiens) (P31751 whole entry): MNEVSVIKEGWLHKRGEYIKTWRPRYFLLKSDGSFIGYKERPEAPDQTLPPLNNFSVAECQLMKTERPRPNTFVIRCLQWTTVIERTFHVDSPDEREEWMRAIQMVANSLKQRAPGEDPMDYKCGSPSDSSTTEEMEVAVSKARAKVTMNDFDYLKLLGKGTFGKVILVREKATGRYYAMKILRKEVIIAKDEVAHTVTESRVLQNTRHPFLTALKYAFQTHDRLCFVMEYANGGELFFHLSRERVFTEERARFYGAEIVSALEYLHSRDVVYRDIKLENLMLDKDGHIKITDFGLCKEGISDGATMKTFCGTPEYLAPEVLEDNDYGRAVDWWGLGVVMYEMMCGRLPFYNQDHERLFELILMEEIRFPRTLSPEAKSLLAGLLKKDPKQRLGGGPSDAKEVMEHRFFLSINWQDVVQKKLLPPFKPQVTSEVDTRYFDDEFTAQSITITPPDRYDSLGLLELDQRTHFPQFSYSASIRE
Chain of G protein-coupled receptor kinase 6 (Homo sapiens) (P43250 whole entry, looked up): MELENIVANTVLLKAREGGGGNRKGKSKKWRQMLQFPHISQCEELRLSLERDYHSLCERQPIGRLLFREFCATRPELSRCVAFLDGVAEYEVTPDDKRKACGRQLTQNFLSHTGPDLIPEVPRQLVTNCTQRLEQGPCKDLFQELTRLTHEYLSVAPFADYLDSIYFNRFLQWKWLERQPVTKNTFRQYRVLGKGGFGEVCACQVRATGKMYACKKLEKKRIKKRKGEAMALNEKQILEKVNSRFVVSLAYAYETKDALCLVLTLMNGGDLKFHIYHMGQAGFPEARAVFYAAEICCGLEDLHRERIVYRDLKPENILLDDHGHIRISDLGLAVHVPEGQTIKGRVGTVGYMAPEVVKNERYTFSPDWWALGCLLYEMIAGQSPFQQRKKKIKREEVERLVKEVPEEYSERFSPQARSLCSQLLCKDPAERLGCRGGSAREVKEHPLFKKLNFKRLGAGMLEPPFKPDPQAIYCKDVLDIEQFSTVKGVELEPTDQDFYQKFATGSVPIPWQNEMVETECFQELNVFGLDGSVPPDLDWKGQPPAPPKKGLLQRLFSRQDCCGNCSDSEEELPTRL
Chain of RAC-alpha serine/threonine-protein kinase (Homo sapiens) (P31749 whole entry): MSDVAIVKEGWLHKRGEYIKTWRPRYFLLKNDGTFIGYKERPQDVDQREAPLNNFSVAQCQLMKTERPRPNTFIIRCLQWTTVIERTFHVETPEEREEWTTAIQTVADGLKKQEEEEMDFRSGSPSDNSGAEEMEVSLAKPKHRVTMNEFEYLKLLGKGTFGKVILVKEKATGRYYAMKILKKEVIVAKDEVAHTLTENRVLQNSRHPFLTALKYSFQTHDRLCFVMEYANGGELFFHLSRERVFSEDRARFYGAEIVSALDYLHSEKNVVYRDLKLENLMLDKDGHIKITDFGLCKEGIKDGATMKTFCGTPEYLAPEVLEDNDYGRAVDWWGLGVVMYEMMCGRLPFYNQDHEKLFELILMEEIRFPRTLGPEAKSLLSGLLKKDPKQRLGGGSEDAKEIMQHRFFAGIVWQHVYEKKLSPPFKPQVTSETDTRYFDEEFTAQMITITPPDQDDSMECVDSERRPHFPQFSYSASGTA
Chain of RAC-gamma serine/threonine-protein kinase (Homo sapiens) (Q9Y243 whole entry): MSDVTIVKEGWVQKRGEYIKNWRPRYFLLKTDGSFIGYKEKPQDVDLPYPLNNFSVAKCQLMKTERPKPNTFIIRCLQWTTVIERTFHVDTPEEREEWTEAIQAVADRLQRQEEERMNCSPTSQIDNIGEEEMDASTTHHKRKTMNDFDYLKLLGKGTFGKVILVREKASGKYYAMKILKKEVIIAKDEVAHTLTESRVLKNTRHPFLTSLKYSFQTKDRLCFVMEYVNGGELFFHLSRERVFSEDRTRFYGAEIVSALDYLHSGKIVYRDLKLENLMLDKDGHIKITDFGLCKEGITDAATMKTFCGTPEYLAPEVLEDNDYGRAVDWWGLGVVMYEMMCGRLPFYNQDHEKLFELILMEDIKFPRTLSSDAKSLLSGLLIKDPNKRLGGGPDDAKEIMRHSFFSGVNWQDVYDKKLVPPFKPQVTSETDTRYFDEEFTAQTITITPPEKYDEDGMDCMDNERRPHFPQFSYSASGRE

With `Fc1cccc(COc2ccc(Nc3ncnc4sc(-c5cccs5)cc34)cc2Cl)c1`, the inhibition (in general, the relative decrease from the control value, in per cent) in [1] was 0.07%; in test [2] it was -0.67%; in test [3] it was -0.49%; in test [4] it was 0.01%; in test [5] it was 0.23%; in test [6], 1.25%. Also, the inhibition in [7] was 1.48%; in test [8], 1.31%; in test [9], 7.27%; in [10] it was -0.21%; in [11] it was 1.75%; in test [12] it was 2.49%. In addition, the inhibition in test [13] was 1.14%; in test [14] it was 1.28%; in test [15] it was -5.35%; in test [16], -7.37%; in test [17], 1.59%; in test [18], 1.29%. Moreover, the figures for the inhibition in test [19] and in test [20] were -0.02% and 0.68%, respectively.

With `Cc1ccc(C(=O)NC2CCCCC2)cc1-c1ccc(C(=O)NCC2CC2)cc1`, the inhibition in [1] is 0.04%; in [2] it was 0.76%; in test [3] it was 1.52%; in test [4] it was 1.72%; in [5] it was 2.01%; in test [6], 0.64%. Besides, the inhibition in test [7] was -0.29%; in [8], -3.25%; in [9] it was 2.64%; in test [10], 6.92%; in [11] it was 1.04%; in test [12] it was 0.21%. Besides, the inhibition is 1.37% in test [13]; 1.51% in test [14]; 2.76% in test [15]; 3.23% in test [16]; 1.19% in test [17]; 2.43% in [18]. Besides, the values for the inhibition in test [19] and in test [20] were -0.26% and 0.99%, respectively.

With `CS(=O)(=O)CCNCc1ccc(-c2ccc3ncnc(Nc4ccc(OCc5ccccc5)c(Cl)c4)c3c2)o1`, the inhibition in test [1] was -1%; in test [2] it was -0.87%; in test [3] it was 0.26%; in [4] it was 0.32%; in test [5], -0.1%; in test [6], -0.63%. Also, the inhibition was 0.49% in test [7]; 0.68% in test [8]; 7.87% in test [9]; -3.27% in test [10]; -0.63% in test [11]; -1.47% in test [12]. For the same compound, the inhibition in test [13] was 0.86%; in [14], 0.8%; in [15], -7.35%; in test [16], -6.84%; in [17], 0.04%; in test [18], 1.73%. The inhibition in [19] is 0.22%; in test [20], 2.03%.

As for `N#Cc1c(NC(=O)c2cccc3ccccc23)sc2c1CCCC2`, the inhibition is 0.5% in test [1]; 0.48% in test [2]; 1.74% in test [3]; 2.41% in test [4]; 1.33% in [5]; 1.85% in [6]. Also, the inhibition in [7] is 3.58%; in test [8] it was 3.47%; in test [9] it was 2.52%; in [10], 6.83%; in [11] it was -0.22%; in test [12], -0.12%. Also, the inhibition in test [13] was determined as 0.93%; in test [14] it was 1.57%; in [15], 7.78%; in [16], 6.93%; in [17], 1.95%; in test [18] it was 2.56%. Besides, the inhibition in test [19] was 1.14%; in test [20], 2.63%.

As to `CC1=C(C(=O)Nc2ccc3[nH]ncc3c2)C(c2ccc(Cl)c(Cl)c2)CC(=O)N1` (stereo not given), the inhibition in test [1] is -0.08%; in [2] it was 1.46%; in [3], 1.11%; in test [4], 1.63%; in [5], 0.95%; in [6] it was 2.81%. Besides, the inhibition is 4.25% in test [7]; 7.35% in test [8]; -1.63% in test [9]; -5.21% in test [10]; 1.51% in test [11]; 20.1% in [12]. The inhibition came out at 5.81% in test [13]; 35% in test [14]; 10.3% in [15]; 46.4% in [16]; 7.4% in [17]; 39.1% in test [18]. For the same compound, the inhibition in [19] was 3.83%; in [20] it was 25.2%.

On to `COc1cc(C)c(NC(=O)CN(C)C)cc1Nc1nc(Nc2cccc(F)c2C(N)=O)c2cc[nH]c2n1`, for which the inhibition in test [1] was 1.35%; in test [2], 0.96%; in test [3] it was 0.81%; in test [4] it was 1.17%; in test [5], 0.86%; in test [6], 1.72%. For the same compound, the inhibition was 12.9% in test [7]; 51.2% in [8]; 8.5% in test [9]; 28.1% in [10]; -0.22% in [11]; 2.53% in test [12]. The inhibition in [13] is -0.26%; in [14] it was 1.65%; in test [15], 1.58%; in [16], 0.97%; in test [17], -0.16%; in test [18], 2.07%. Also, the inhibition in [19] amounted to 2.03%; in test [20], 3.01%.

Regarding `COc1ccc(-c2coc3ncnc(N)c23)cc1`, the inhibition in test [1] was found to be 0.76%; in [2] it was 0.76%; in test [3] it was 2.07%; in test [4] it was 1.94%; in test [5] it was 0.3%; in test [6], 2.05%. The inhibition in [7] is 1.34%; in [8], 1.56%; in test [9], 3.57%; in [10] it was 9.28%; in test [11] it was 0.52%; in test [12] it was -0.11%. Also, the inhibition in test [13] was 1.16%; in test [14] it was 1.93%; in test [15], 9.6%; in test [16], 8.17%; in test [17] it was 1.64%; in test [18] it was 3.84%. The inhibition was determined as 1.77% in [19] and 2.26% in test [20].
